# In article PMC5700166:
# Changes are numbered by the printed parent chain.
# Assays:
# Assay in all cases: protein-binding microarray (PBM); PBM: ~300 nM protein, 6 mM HEPES pH 7.8, 80 mM KCl, 0.5 mM EDTA, 0.5 mM EGTA, 6% glycerol, 35 ng/ul poly-dIdC, 1% milk, 1 h, room temperature; Ap Aiptasia and Nv Nematostella (sea anemones) / Co Capsaspora / Aq Amphimedon (sponge) / Dm Drosophila / Hu human; RHD is the Rel homology domain; high values mean tight binding
# Conditions in all cases: dsDNA, one strand shown
# GST-Ap-NF-kB RHD = biological target: T1, GST-Ap-NF-kB RHD (Exaiptasia pallida (Aiptasia), UniProt A0A913YAJ5 2-422)
# T1 sequence: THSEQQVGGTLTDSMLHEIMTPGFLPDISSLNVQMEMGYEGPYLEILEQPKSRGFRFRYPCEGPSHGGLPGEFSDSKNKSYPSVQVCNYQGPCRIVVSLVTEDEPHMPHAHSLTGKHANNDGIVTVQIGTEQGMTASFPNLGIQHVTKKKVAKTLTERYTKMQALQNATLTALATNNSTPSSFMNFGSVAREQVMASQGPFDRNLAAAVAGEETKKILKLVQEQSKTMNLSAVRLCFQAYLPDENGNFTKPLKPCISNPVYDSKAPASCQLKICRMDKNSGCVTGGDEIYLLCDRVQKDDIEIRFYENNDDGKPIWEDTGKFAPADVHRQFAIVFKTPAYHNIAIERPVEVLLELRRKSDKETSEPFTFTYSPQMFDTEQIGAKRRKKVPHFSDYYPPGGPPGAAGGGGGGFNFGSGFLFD
# [1] = biological target: T2, GST-Nv-NF-kB (Cys allele) (Nematostella vectensis, UniProt E5G601 2-411)
# T2 sequence: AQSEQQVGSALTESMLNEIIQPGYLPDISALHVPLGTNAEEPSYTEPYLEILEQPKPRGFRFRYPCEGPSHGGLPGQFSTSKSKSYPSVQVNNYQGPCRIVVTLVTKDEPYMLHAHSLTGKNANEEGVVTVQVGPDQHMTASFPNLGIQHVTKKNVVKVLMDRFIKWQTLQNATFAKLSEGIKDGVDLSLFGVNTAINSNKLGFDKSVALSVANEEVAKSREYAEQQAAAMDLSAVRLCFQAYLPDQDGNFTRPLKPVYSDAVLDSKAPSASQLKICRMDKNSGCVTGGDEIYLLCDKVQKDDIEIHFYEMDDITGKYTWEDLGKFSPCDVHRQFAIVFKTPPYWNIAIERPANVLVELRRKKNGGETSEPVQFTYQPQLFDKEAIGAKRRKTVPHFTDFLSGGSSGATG
# [2] = biological target: T3, GST-Nv-NF-kB (Ser allele) (Nematostella vectensis, UniProt A7UNT2 2-411)
# T3 sequence: T2 sequence with Q21R, C66S, S207N, E215Q, V217A, E225K, A268E, D399E
# GST-Co-NF-kB = biological target: T4, GST-Co-NF-kB (Capsaspora owczarzaki, UniProt F1ARL5 200-546)
# T4 sequence: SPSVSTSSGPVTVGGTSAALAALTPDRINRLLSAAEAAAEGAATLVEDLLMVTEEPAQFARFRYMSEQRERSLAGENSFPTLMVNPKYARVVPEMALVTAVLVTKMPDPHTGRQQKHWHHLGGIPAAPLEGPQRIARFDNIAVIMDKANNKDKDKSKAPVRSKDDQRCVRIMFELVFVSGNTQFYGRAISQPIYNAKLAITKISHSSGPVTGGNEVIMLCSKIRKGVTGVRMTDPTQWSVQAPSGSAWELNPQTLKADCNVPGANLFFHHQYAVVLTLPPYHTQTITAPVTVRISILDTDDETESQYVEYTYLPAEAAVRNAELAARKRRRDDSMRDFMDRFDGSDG
# GST-Dm-Relish = biological target: T5, GST-Dm-Relish (Drosophila melanogaster, UniProt Q94527 99-473)
# T5 sequence: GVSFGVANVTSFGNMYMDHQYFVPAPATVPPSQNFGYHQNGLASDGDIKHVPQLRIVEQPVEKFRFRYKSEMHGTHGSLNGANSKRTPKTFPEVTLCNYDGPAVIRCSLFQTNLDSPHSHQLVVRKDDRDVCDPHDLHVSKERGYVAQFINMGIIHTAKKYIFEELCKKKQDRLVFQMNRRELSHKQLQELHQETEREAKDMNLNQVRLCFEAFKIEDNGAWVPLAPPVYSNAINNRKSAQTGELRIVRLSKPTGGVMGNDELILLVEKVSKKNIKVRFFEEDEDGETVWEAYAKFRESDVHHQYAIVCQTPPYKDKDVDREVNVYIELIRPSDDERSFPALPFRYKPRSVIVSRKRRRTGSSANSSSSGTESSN
# GST-Aq-NF-kB = biological target: T6, GST-Aq-NF-kB (Amphimedon queenslandica, UniProt A9Y5G7 2-389)
# T6 sequence: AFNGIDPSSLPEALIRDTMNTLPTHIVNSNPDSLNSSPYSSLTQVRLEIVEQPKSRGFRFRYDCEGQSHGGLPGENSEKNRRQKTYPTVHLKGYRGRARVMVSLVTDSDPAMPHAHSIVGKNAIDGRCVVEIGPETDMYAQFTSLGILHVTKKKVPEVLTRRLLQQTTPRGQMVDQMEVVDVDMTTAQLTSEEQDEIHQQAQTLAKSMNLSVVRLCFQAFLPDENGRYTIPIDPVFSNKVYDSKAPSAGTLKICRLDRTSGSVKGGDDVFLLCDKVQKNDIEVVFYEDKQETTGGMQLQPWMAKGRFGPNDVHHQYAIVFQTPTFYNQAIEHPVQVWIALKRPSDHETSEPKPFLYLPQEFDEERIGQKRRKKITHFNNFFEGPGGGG
Sequence,binding signal (GST-Ap-NF-kB RHD) [z-score],binding signal [1] [z-score],binding signal [2] [z-score],binding signal (GST-Co-NF-kB) [z-score],binding signal (GST-Dm-Relish) [z-score],binding signal (GST-Aq-NF-kB) [z-score]
CCGATTAACATCACGAAATTCCCTGATGTTAATCGGGTCTTGATTCGCTTGACGCTGCTG,4.84,6.78,7.28,4.17,4.59,5.74
CCGATTAACATCACAAATTTCCCTGATGTTAATCGGGTCTTGATTCGCTTGACGCTGCTG,4.62,6.4,6.92,5.22,3.72,6.5
CCGATTAACATCAAGGGGGGGTATGATGTTAATCGGGTCTTGATTCGCTTGACGCTGCTG,4.96,3.8,3.62,5.09,4.14,4.39
CCGATTAACATCACCATTTTCCCTGATGTTAATCGGGTCTTGATTCGCTTGACGCTGCTG,3.46,4.65,7.17,3.65,1.32,3.42
CCGATTAACATCAAGAGTTCCCCTGATGTTAATCGGGTCTTGATTCGCTTGACGCTGCTG,7.18,7.2,7.72,6.55,7.58,5.77
CCGATTAACATCAATTTATCCCCTGATGTTAATCGGGTCTTGATTCGCTTGACGCTGCTG,5.26,5.83,7.39,7.11,3.35,3.84
CCGATTAACATCAACGTGGGGCGTGATGTTAATCGGGTCTTGATTCGCTTGACGCTGCTG,1.07,1.14,1.09,1.11,,1.15
CCGATTAACATCAGGCGTTTCCCTGATGTTAATCGGGTCTTGATTCGCTTGACGCTGCTG,2.18,3.27,2.59,1.83,1.54,4.39
CCGATTAACATCAATAAATTCCCTGATGTTAATCGGGTCTTGATTCGCTTGACGCTGCTG,4.18,7.04,7.28,4.25,5.85,5.34
CCGATTAACATCAAGGGAAAAATTGATGTTAATCGGGTCTTGATTCGCTTGACGCTGCTG,3.76,6.35,7,5.22,1.89,5.11
CCGATTAACATCAAATATTTCCCTGATGTTAATCGGGTCTTGATTCGCTTGACGCTGCTG,3.87,6.57,6.99,5.89,4.25,6.66
CCGATTAACATCAACGTTTCCCCTGATGTTAATCGGGTCTTGATTCGCTTGACGCTGCTG,5.38,6.77,10.1,7.56,2.48,4.46
CCGATTAACATCAAATTCCCACGTGATGTTAATCGGGTCTTGATTCGCTTGACGCTGCTG,2.06,3.63,3.63,2.77,3.95,2.61
CCGATTAACATCAAACTTTTCCCTGATGTTAATCGGGTCTTGATTCGCTTGACGCTGCTG,3.37,5.66,6.83,4.78,1.45,4.63
CCGATTAACATCAACCTCCCCCCTGATGTTAATCGGGTCTTGATTCGCTTGACGCTGCTG,5.79,3.9,3.61,6.38,4.38,4.25
CCGATTAACATCACTATTTTCCCTGATGTTAATCGGGTCTTGATTCGCTTGACGCTGCTG,3.72,4.96,6.91,5.27,1.52,3.51
CCGATTAACATCACTTTCCCCCCTGATGTTAATCGGGTCTTGATTCGCTTGACGCTGCTG,5.84,5.86,7.31,9.03,4.29,5.34
CCGATTAACATCAACCCCCCCCTTGATGTTAATCGGGTCTTGATTCGCTTGACGCTGCTG,4.76,4,3.93,5.09,4.91,4.47
CCGATTAACATCAGATTATCCCCTGATGTTAATCGGGTCTTGATTCGCTTGACGCTGCTG,5.35,6.05,6.87,5.37,2.63,4.98
CCGATTAACATCAGGGGTGGGGATGATGTTAATCGGGTCTTGATTCGCTTGACGCTGCTG,4.17,3.38,3.28,5.49,2.85,3.59
CCGATTAACATCAGAGTTTTCCCTGATGTTAATCGGGTCTTGATTCGCTTGACGCTGCTG,3.96,5.58,6.71,4.75,1.89,4.65
CCGATTAACATCAATCCCCCCCATGATGTTAATCGGGTCTTGATTCGCTTGACGCTGCTG,7.7,5.57,4.56,6.68,5.46,4.81
CCGATTAACATCAGCCCCCCCCCTGATGTTAATCGGGTCTTGATTCGCTTGACGCTGCTG,4.45,5.13,3.95,5.44,4.51,5.11
CCGATTAACATCAGGGGAACTAATGATGTTAATCGGGTCTTGATTCGCTTGACGCTGCTG,4.99,5.41,6.66,6.12,4.37,4.07
CCGATTAACATCACGTATTCCCCTGATGTTAATCGGGTCTTGATTCGCTTGACGCTGCTG,7.14,7.75,7.86,6.56,4.86,5.55
CCGATTAACATCACTCTTTCCCCTGATGTTAATCGGGTCTTGATTCGCTTGACGCTGCTG,4.86,5.44,7.19,6.1,1.95,4.18
CCGATTAACATCAAAGGGAATTCTGATGTTAATCGGGTCTTGATTCGCTTGACGCTGCTG,4.72,7.1,6.91,2.97,4.04,5.65
CCGATTAACATCAACCAATCCCCTGATGTTAATCGGGTCTTGATTCGCTTGACGCTGCTG,5.19,5.28,6.6,2.16,2.29,3.86
CCGATTAACATCAACCCCCCCCATGATGTTAATCGGGTCTTGATTCGCTTGACGCTGCTG,5.53,4.32,3.55,4.94,5.75,4.01
